Paper PMC5540273 (PLoS ONE, 2017)

Tests used:
Settings in all cases: concentration: 1 μM, replicates: in singlicate; n = 1
[1] = test system: T1, RSK4(Kin.Dom.1-N-terminal)
T1 construct: gene RPS6KA6

[2] = test system: T2, RSK4(Kin.Dom.2-C-terminal)
T2 construct: gene RPS6KA6

S6K1 = test system: S6K1
SBK1 = test system: SBK1
SGK2 = test system: SGK2
SGK3 = test system: SGK3
SGK = test system: SGK
SIK2 = test system: SIK2
SIK = test system: SIK
SLK = test system: SLK
SNARK = test system: T3, SNARK
T3 construct: gene NUAK2

SNRK = test system: SNRK
SRC = test system: SRC
SRMS = test system: SRMS
SRPK1 = test system: SRPK1
SRPK2 = test system: SRPK2
SRPK3 = test system: SRPK3
STK16 = test system: STK16
STK33 = test system: STK33
STK35 = test system: STK35
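Note: KINOMEscan kinase panel screen.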

SMILES | %Inh [1] | %Inh [2] | %Inh (S6K1) | %Inh (SBK1) | %Inh (SGK2) | %Inh (SGK3) | %Inh (SGK) | %Inh (SIK2) | %Inh (SIK) | %Inh (SLK) | %Inh (SNARK) | %Inh (SNRK) | %Inh (SRC) | %Inh (SRMS) | %Inh (SRPK1) | %Inh (SRPK2) | %Inh (SRPK3) | %Inh (STK16) | %Inh (STK33) | %Inh (STK35)
COc1cc(Nc2nccc(N3CCC(NS(=O)(=O)c4ccc(NC(C)=O)cc4)CC3)n2)cc(OC)c1OC [GSK1379825] | 0% | 3% | 0% | 14% | 15% | 0% | 9% | 61% | 0% | 48% | 0% | 0% | 35% | 0% | 67% | 0% | 8% | 94.8% | 0% | 52%
CC(C)NCC(Cc1ccccc1)NC(=O)c1cc(Br)c(-c2ccnc3[nH]ccc23)s1.Cl.Cl (centres unmarked) [GSK1383281] | 5% | 20% | 56% | 45% | 0% | 66% | 59% | 0% | 4% | 0% | 89% | 0% | 0% | 0% | 43% | 0% | 0% | 46% | 96.6% | 0%
Cc1cc(-c2ccnc(Nc3cccc(C#N)c3)n2)cc(C)c1O [GSK1440913] | 0% | 0% | 0% | 28% | 29% | 6% | 55% | 15% | 0% | 21% | 27% | 0% | 7% | 0% | 78% | 54% | 92.2% | 90.4% | 32% | 25%
Cc1ccc(NC(=O)c2ccc(Cl)c(Cl)c2)cc1-c1ccc(C(=O)Nc2ccncc2)cc1 [GSK1398460] | 0% | 23% | 0% | 15% | 0% | 14% | 0% | 9% | 8% | 29% | 9% | 0% | 23% | 0% | 34% | 0% | 14% | 14% | 0% | 0%
O=C(O)C(F)(F)F.O=c1[nH]ccc2nc(N[C@@H]3CCNC3)nc(Nc3cc(Cl)cc(Cl)c3)c12 [GSK2188764] | 96.3% | 32% | 94.3% | 91.5% | 96.4% | 99.5% | 99.9% | 54% | 1% | 98.9% | 98.8% | 6% | 0% | 3% | 84% | 14% | 77% | 95% | 98.1% | 46%
Fc1cc(Cl)ccc1Nc1ccnc2cc(-c3ccc(CN4CCOCC4)o3)ccc12 [GW560109] | 0% | 90.3% | 26% | 37% | 6% | 0% | 0% | 100% | 97.4% | 32% | 0% | 7% | 99.2% | 15% | 35% | 0% | 10% | 0% | 6% | 92.1%
CCNC(=O)/C=C/c1n[nH]c2cc(Sc3ccccc3C(=O)NC)ccc12 | 17% | 24% | 18% | 0% | 0% | 46% | 0% | 55% | 44% | 23% | 42% | 5% | 7% | 7% | 63% | 0% | 37% | 10% | 0% | 48%
CN(C)c1ncnc2nc[nH]c12 [SKF-31736] | 28% | 8% | 29% | 0% | 23% | 0% | 14% | 0% | 0% | 0% | 0% | 0% | 0% | 20% | 0% | 10% | 17% | 0% | 0% | 0%
O=C1NC(=O)C(c2ccccc2Cl)=C1Nc1cccc(Cl)c1 [SB-342409] | 0% | 9% | 7% | 8% | 0% | 5% | 0% | 0% | 5% | 96.5% | 0% | 11% | 0% | 0% | 21% | 0% | 23% | 13% | 0% | 6%
Cc1nn2c(=O)cc(N3CCO[C@H](C)C3)nc2n1Cc1cccc(Cl)c1Cl [GSK2373693] | 0% | 0% | 4% | 89% | 1% | 0% | 0% | 0% | 0% | 4% | 0% | 0% | 19% | 0% | 40% | 0% | 0% | 59% | 0% | 1%
